Measurements taken from PubChem BioAssay (NCI).
This is part of a sample that, as a whole, favours compounds with a hit. Of some 79,000 tested, about 15% had one in any assay. Calls of active or inactive are those of the source. Rule as the data show it: active = growth inhibition above about 70%; inactive = the rest.

Columns and labels:
[1] = NCI Yeast Anticancer Drug Screen. Data for the wt1 strain (AID 149);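 also: 0% = growth of vehicle-treated wt1 cultures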; conditions: S. cerevisiae wt1 strain (SPY 50644) growth inhibition, hits give high values
How it was run: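 Yeast wt1 strain exposed to compounds; growth inhibition measured relative to vehicle-treated controls.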

[2] = NCI Yeast Anticancer Drug Screen. Data for the rad50EPP+ strain (AID 151);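 also: 0% = growth of vehicle-treated control cultures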; conditions: S. cerevisiae rad50 mutant strain, hits give high values
How it was run: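 Yeast strain carrying rad50 alteration (rad50EPP+) exposed to compounds; growth inhibition measured relative to vehicle-treated controls.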

[3] = NCI Yeast Anticancer Drug Screen. Data for the mgt1 strain (AID 153); conditions: S. cerevisiae mgt1 mutant growth inhibition, hits give high values
How it was run: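 Yeast mgt1 strain (DNA repair/cell-cycle alteration panel) exposed to compounds; growth inhibition measured relative to vehicle-treated controls.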

[4] = NCI Yeast Anticancer Drug Screen. Data for the rad50 strain (AID 155);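 also: 0% = growth of vehicle-only cultures of the same strain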; conditions: S. cerevisiae rad50 strain growth inhibition, hits give high values
How it was run: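 Yeast carrying a defined DNA repair defect were exposed to test compounds, and growth was compared with vehicle-treated controls to give percent inhibition.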

[5] = NCI Yeast Anticancer Drug Screen. Data for the mec2-1 strain (AID 157); conditions: S. cerevisiae mec2-1 strain, hits give high values
How it was run: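 mec2-1 yeast strain, carrying an alteration in DNA damage repair or cell cycle control, was exposed to compounds; growth inhibition was measured relative to vehicle-treated controls.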

[6] = NCI Yeast Anticancer Drug Screen. Data for the rad14 strain (AID 159);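 also: 0% = growth of vehicle-treated control cultures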; conditions: S. cerevisiae rad14 strain growth inhibition, hits give high values
How it was run: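 Yeast cells carrying a defined DNA-repair defect were exposed to compounds, and growth inhibition was calculated relative to vehicle-treated control cultures.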

[7] = NCI Yeast Anticancer Drug Screen. Data for the sgs1 mgt1 strain (AID 161);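 also: 0% = growth of cultures given vehicle only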; conditions: S. cerevisiae sgs1 mgt1 strain, hits give high values
How it was run: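 Compounds are added to genetically altered yeast, and growth is compared with cultures given vehicle alone to give percent inhibition.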

[8] = NCI Yeast Anticancer Drug Screen. Data for the CLN2oe strain (AID 163);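 also: 0% = growth of vehicle-only control cultures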; conditions: S. cerevisiae CLN2oe strain, hits give high values
How it was run: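 Yeast cells carrying a defined cell-cycle control alteration were exposed to test compounds. Growth inhibition was scored against vehicle-treated control cultures.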

[9] = NCI Yeast Anticancer Drug Screen. Data for the cln2 rad14 strain (AID 165);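 also: 0% = growth equal to vehicle treated cultures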; conditions: S. cerevisiae cln2 rad14 strain, hits give high values
How it was run: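 Yeast carrying cln2 and rad14 alterations (cell cycle control and DNA damage repair) were exposed to compounds. Growth inhibition was measured against vehicle-treated controls.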

[10] = NCI Yeast Anticancer Drug Screen. Data for the bub3 strain (AID 167); conditions: S. cerevisiae bub3 mutant strain, hits give high values
How it was run: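 Compounds were applied to a genetically altered yeast strain carrying a cell-cycle control defect. Growth inhibition was scored against vehicle-treated controls.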

[11] = NCI Yeast Anticancer Drug Screen. Data for the wt2 strain (AID 169);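 also: 0% = growth of vehicle-treated yeast cultures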; conditions: S. cerevisiae wt2 strain growth inhibition, hits give high values
How it was run: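 Yeast cells were exposed to test compounds, and growth inhibition was measured relative to vehicle-treated controls.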

[12] = NCI Yeast Anticancer Drug Screen. Data for the mlh1 strain (AID 171);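 also: 0% = growth of vehicle-treated control cultures of the same strain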; conditions: S. cerevisiae mlh1 strain growth inhibition, hits give high values
How it was run: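 Yeast carrying a defined genetic alteration in DNA damage repair or cell cycle control were exposed to test compounds. Growth inhibition was measured relative to vehicle-treated controls.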

[13] = NCI Yeast Anticancer Drug Screen. Data for the sgs1 strain (AID 173);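 also: 0% = growth of vehicle-only control cultures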; conditions: S. cerevisiae sgs1 mutant, hits give high values
How it was run: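 Yeast mutant strains carrying defined defects in DNA damage repair or cell cycle control were exposed to test compounds. Growth inhibition was scored against vehicle-treated controls.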

[14] = NCI Yeast Anticancer Drug Screen. Data for the mlh1 rad18 strain (AID 175); conditions: S. cerevisiae mlh1 rad18 strain growth inhibition, hits give high values
How it was run: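 Growth inhibition of the yeast strain was measured after compound exposure and expressed relative to vehicle-treated controls. The strain carries defined defects in DNA damage repair.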

[15] = NCI Yeast Anticancer Drug Screen. Data for the rad18 strain (AID 177); conditions: S. cerevisiae rad18 mutant growth inhibition, hits give high values
How it was run: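 Yeast carrying a defined DNA damage repair alteration were exposed to compounds. Growth inhibition was expressed relative to vehicle-treated controls.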

[16] = NCI Yeast Anticancer Drug Screen. Data for the rad52 strain (AID 147);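 also: 0% = growth of vehicle-treated control cultures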; conditions: S. cerevisiae rad52 mutant growth inhibition, hits give high values
How it was run: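 Yeast strain carrying a DNA damage repair alteration was exposed to test compounds. Growth inhibition was measured relative to vehicle-treated controls.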

[17] = at 5.0 µM (retest, dose inferred, filed as 0.5)
[18] = at 50.0 µM (retest, dose inferred, filed as 5.0)

Measured: growth inhibition

Nc1cccc2cc(Cl)cnc12
inactive: [1]; at 1.2 µM -26% | [1]; at 3.7 µM -26% | [1]; at 11.0 µM -28% | [1]; at 33.0 µM -23% | [1]; at 100.0 µM 63% | [2]; at 1.2 µM -3% | [2]; at 3.7 µM 5% | [2]; at 11.0 µM 11% | [2]; at 33.0 µM 39% | [3]; at 1.2 µM -2% | [3]; at 3.7 µM -2% | [3]; at 11.0 µM 7% | [3]; at 33.0 µM 10% | [3]; at 100.0 µM 64% | [4]; at 1.2 µM 18% | [4]; at 3.7 µM 24% | [4]; [17] 62% | [4]; at 11.0 µM 31% | [4]; at 33.0 µM 47% | [5]; at 1.2 µM 12% | [5]; at 3.7 µM 10% | [5]; [17] 53% | [5]; at 11.0 µM 13% | [5]; at 33.0 µM 7% | [5]; at 50.0 µM 20.9% | [6]; at 1.2 µM -36% | [6]; at 3.7 µM -31% | [6]; at 11.0 µM -36% | [6]; at 33.0 µM -31% | [6]; at 100.0 µM 58% | [7]; [17] 3% | [7]; [18] 10% | [7]; at 50.0 µM 59.7% | [8]; at 1.2 µM 2% | [8]; at 3.7 µM -4% | [8]; at 11.0 µM -23% | [8]; at 33.0 µM -16% | [8]; at 100.0 µM 38% | [9]; [17] 52% | [9]; [18] 41% | [9]; at 50.0 µM 49.3% | [10]; at 1.2 µM 3% | [10]; at 3.7 µM 10% | [10]; [17] 41% | [10]; at 11.0 µM 8% | [10]; at 33.0 µM 13% | [10]; [18] 18% | [10]; at 50.0 µM 38.5% | [11]; at 1.2 µM -34% | [11]; at 3.7 µM -18% | [11]; at 11.0 µM -20% | [11]; at 33.0 µM -15% | [11]; at 100.0 µM 34% | [12]; at 1.2 µM -40% | [12]; at 3.7 µM -41% | [12]; at 11.0 µM -40% | [12]; at 33.0 µM -33% | [12]; at 100.0 µM 49% | [13]; at 1.2 µM -32% | [13]; at 3.7 µM -31% | [13]; at 11.0 µM -14% | [13]; at 33.0 µM 0% | [13]; at 100.0 µM 64% | [14]; [17] 55% | [14]; at 50.0 µM 67.3% | [15]; at 1.2 µM 13% | [15]; at 3.7 µM 27% | [15]; at 11.0 µM 61%
active: [2]; at 100.0 µM 76% | [4]; [18] 98% | [4]; at 50.0 µM 71% | [4]; at 100.0 µM 87% | [5]; [18] 98% | [5]; at 100.0 µM 78% | [10]; at 100.0 µM 81% | [14]; [18] 100% | [15]; at 33.0 µM 82% | [15]; at 100.0 µM 90%

O=C1c2ccc(O)cc2C(=O)c2c(O)ccc(O)c21
active: [1]; at 11.0 µM 94% | [1]; at 33.0 µM 97% | [1]; at 100.0 µM 93% | [2]; at 11.0 µM 93% | [2]; at 33.0 µM 93% | [2]; at 100.0 µM 88% | [3]; at 11.0 µM 78% | [3]; at 33.0 µM 93% | [3]; at 100.0 µM 91% | [4]; at 11.0 µM 87% | [4]; at 33.0 µM 95% | [4]; [18] 90% | [4]; at 50.0 µM 71.2% | [4]; at 100.0 µM 89% | [5]; at 11.0 µM 87% | [5]; at 33.0 µM 95% | [5]; [18] 93% | [5]; at 100.0 µM 89% | [6]; at 11.0 µM 93% | [6]; at 33.0 µM 95% | [6]; at 100.0 µM 91% | [7]; [18] 90% | [7]; at 50.0 µM 77.2% | [8]; at 11.0 µM 92% | [8]; at 33.0 µM 94% | [8]; at 100.0 µM 91% | [9]; [18] 88% | [10]; at 33.0 µM 91% | [10]; [18] 92% | [10]; at 100.0 µM 88% | [11]; at 11.0 µM 92% | [11]; at 33.0 µM 96% | [11]; at 100.0 µM 90% | [12]; at 11.0 µM 88% | [12]; at 33.0 µM 94% | [12]; at 100.0 µM 91% | [13]; at 11.0 µM 90% | [13]; at 33.0 µM 95% | [13]; at 100.0 µM 91% | [14]; [18] 97%
inactive: [1]; at 1.2 µM 4% | [1]; at 3.7 µM 17% | [2]; at 1.2 µM 25% | [2]; at 3.7 µM 64% | [3]; at 1.2 µM 1% | [3]; at 3.7 µM 10% | [4]; at 1.2 µM 16% | [4]; at 3.7 µM 35% | [4]; [17] 53% | [5]; at 1.2 µM 9% | [5]; at 3.7 µM 28% | [5]; [17] 45% | [5]; at 50.0 µM 49.1% | [6]; at 1.2 µM 10% | [6]; at 3.7 µM 27% | [7]; [17] 50% | [8]; at 1.2 µM 7% | [8]; at 3.7 µM 21% | [9]; [17] 32% | [9]; at 50.0 µM 51% | [10]; at 1.2 µM -2% | [10]; at 3.7 µM 0% | [10]; [17] 18% | [10]; at 11.0 µM 62% | [10]; at 50.0 µM 29% | [11]; at 1.2 µM 1% | [11]; at 3.7 µM 19% | [12]; at 1.2 µM 4% | [12]; at 3.7 µM 20% | [13]; at 1.2 µM 3% | [13]; at 3.7 µM 19% | [14]; [17] 48% | [14]; at 50.0 µM 68.7%

Cc1ccc(P(c2ccc(C)cc2)c2ccc(C)cc2)cc1
inactive: [16]; at 1.2 µM -11% | [16]; at 3.7 µM -12% | [16]; at 11.0 µM 1% | [16]; at 33.0 µM 11% | [16]; at 100.0 µM 23% | [1]; at 1.2 µM -25% | [1]; at 3.7 µM -12% | [1]; at 11.0 µM -5% | [1]; at 33.0 µM 1% | [1]; at 100.0 µM 7% | [6]; at 1.2 µM -34% | [6]; at 3.7 µM -41% | [6]; at 11.0 µM -40% | [6]; at 33.0 µM -31% | [6]; at 100.0 µM -31% | [8]; at 1.2 µM 8% | [8]; at 3.7 µM 4% | [8]; at 11.0 µM 4% | [8]; at 33.0 µM 10% | [8]; at 100.0 µM 18% | [12]; at 1.2 µM -30% | [12]; at 3.7 µM -36% | [12]; at 11.0 µM -16% | [12]; at 33.0 µM -6% | [12]; at 100.0 µM 13% | [13]; at 1.2 µM -27% | [13]; at 3.7 µM -27% | [13]; at 11.0 µM 4% | [13]; at 33.0 µM 18% | [13]; at 100.0 µM 39% | [15]; at 1.2 µM -1% | [15]; at 3.7 µM -4% | [15]; at 11.0 µM 9% | [15]; at 33.0 µM 28% | [15]; at 100.0 µM 34%
